ADAM10 inh = inhibits human ADAM10 | O14672 | recombinant ADAM10, EDANS/DABCYL FRET peptide cleavage, 3 h | inhibition, % at 7 µM | 370,000 compounds, 0.62% hits | AID 720582;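 active = inhibition above a per-campaign cutoff equal to the mean of compounds falling between control-based bounds plus 3 SD, cut at about 20% in these data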;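 note: 0% = DMSO wells while the 100% control is not disclosed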
GRIN3A LBD mod = modulates the human NR3A ligand-binding domain; NR3A LBD differential scanning fluorimetry, Tm shift; 0% = protein alone, 100% = glycine-bound protein; Tm shift relative to glycine control, % at 25 µM; 340,000 compounds, 2.5% hits;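 active = melting temperature shift of at least 10% of the positive control shift, at one fixed dose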
AHR act = activators of human aryl hydrocarbon receptor | P35869 | AHR-responsive luciferase reporter cells, luminescence | activation, % at 5 µM | 320,000 compounds, 2.5% hits | AID 2796; in the data active = activation above about 47%;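 note: 0% = vehicle wells and 100% = reference agonist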
rCAG binder = r(CAG) repeat RNA binding. 370,000 compounds, 1.3% hits. inhibition, % at 3 µM. AID 651821. TO-PRO-1 dye displacement fluorescence;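 active = inhibition above the plate cutoff, the mean of all test compounds on that plate plus 3 SD, cut at about 35% in these data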;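 note: 0% = DMSO alone and 100% = 100 µM mitoxantrone as full dye displacement; higher means more dye released from RNA so lower well fluorescence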
ADAM17 inh = inhibits human ADAM17 | P78536 | recombinant ADAM17, EDANS/DABCYL FRET peptide cleavage | inhibition, % at 6.95 µM | 370,000 compounds, 0.83% hits;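 active = inhibition above the mean of compounds lying between control limits plus 3 SD, set per campaign, cut at about 8.5% in these data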;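 note: 0% = DMSO-only wells as the low control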
proKLK7 act = activates the human kallikrein-7 zymogen; P49862; purified proKLK7, EDANS-DABCYL substrate fluorescence; 100% is mature enzyme control, 0% vehicle; activation, % at 7 µM; 370,000 compounds, 0.9% hits;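 active = activation above the mean of all tested compounds plus 3 SD, computed per campaign excluding outliers beyond control limits, cut at about 13% in these data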
Target sequence (P49862 whole entry, looked up): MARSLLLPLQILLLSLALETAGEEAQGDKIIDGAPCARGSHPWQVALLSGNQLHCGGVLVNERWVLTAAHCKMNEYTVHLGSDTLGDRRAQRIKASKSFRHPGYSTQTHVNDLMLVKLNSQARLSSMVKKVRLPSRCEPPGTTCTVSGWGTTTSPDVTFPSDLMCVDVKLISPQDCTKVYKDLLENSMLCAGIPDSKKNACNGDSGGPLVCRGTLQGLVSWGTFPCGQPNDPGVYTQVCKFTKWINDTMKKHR
rCAG bind conf = r(CAG) RNA repeat binding, confirmation; shares compounds with rCAG binder; TO-PRO-1 dye displacement fluorescence; inhibition, % at 3 µM; 4,300 compounds, 70% hits;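 active = inhibition above a per-plate cutoff, the mean inhibition of sample wells plus 3 SD, cut at about 35% in these data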;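 note: loss of TO-PRO-1 fluorescence as compound displaces dye from 1x1 AA loop RNA; 0% = DMSO only wells and 100% = 100 µM mitoxantrone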
dCAG dye counter = counter-screen for rCAG RNA binders: DNA CAG dye complex inhibitors; shares compounds with rCAG binder; d(CAG) DNA oligo TO-PRO-1 dye displacement, fluorescence; inhibition, % at 3 µM; 4,300 compounds, 94% hits; AID 652068;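 active = inhibition above its plate's cutoff, the mean test-well inhibition plus 3 SD, cut at about 4.8% in these data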;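 note: 0% = DNA dye mix with DMSO and 100% = 100 µM mitoxantrone; hits displace the dye from DNA and so lower well fluorescence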
* hit, by the source's call; / = no result given. In the library only some 7% were active in any assay of this set; here they are far more common.

SMILES	ADAM10 inh	GRIN3A LBD mod	AHR act	rCAG binder	ADAM17 inh	proKLK7 act	rCAG bind conf	dCAG dye counter
c1ccc(C2=Nc3ccccc3OC2)cc1	6	-19	21	8	-3	-2	/	/
COc1cc(OC)cc(-c2c(-c3ccc(C(C)=O)cc3)c3cc(-c4cccc5[nH]ccc45)ccc3n2C)c1	-40	2	3	20	-2	0	/	/
CCN(C)C(=O)CN1C(=O)C2CCCCN2C(=O)c2ccccc21 (stereo not given)	-15	/	/	6	3	0	/	/
O=C(NC(=S)Nc1ccc(Cl)c(C(=O)O)c1)c1ccc(OCc2ccccc2)cc1	11	2	1	68*	-1	0	62*	25*
CCOC(=O)C1=C(C)N=c2s/c(=C\c3ccc(OCC(=O)O)cc3)c(=O)n2C1c1ccccc1OC (stereo not given)	1	3	1	31	-6	-3	/	/
O=C(O)c1ccc(/C=N/Nc2ccc(C(F)(F)F)cn2)cc1	1	0	/	4	1	0	/	/
Nc1nonc1-c1nc2ccccc2n1CC(=O)N/N=C/c1ccc(-c2cccc(C(=O)O)c2)o1	-32	-18	/	61*	-13	1	46*	14*
COc1ccccc1-c1coc2cc(O)cc(O)c2c1=O	-8	0	1	5	-3	0	/	/
Cc1ccc(NS(=O)(=O)c2cc(NC(=O)c3cc(=O)[nH]c(=O)[nH]3)ccc2Cl)c(C)c1	8	-7	13	54*	-2	0	61*	20*
Cn1cnc(C(=O)NCc2ccccc2)c1C(=O)NCc1ccccc1	6	2	2	-7	-1	0	/	/
COC(=O)C1=C(C)N(Cc2cccc(C(F)(F)F)c2)C(=NCc2ccc3c(c2)OCO3)NC1c1ccc(Cl)cc1 (stereo not given)	2	/	/	8	8	1	/	/
Cc1ccc(-n2cccc2/C=C2/C(=N)N3C(=NC2=O)SN=C3S(C)(=O)=O)cc1Cl	9	2	1	89*	7	2	92*	73*
Cc1ccccc1/C=N/Nc1ncnc2nc[nH]c12	3	0	10	5	-2	0	/	/
Cc1cc(C(=O)OCC(=O)NC2CCCC2)c2ccccc2n1	-26	4	/	-3	-6	-1	/	/
O=C(c1ccccc1)N1CCC2CCN(CCc3ccccc3)CC21 (stereo not given)	-1	/	/	2	5	0	/	/
C=CCSc1nnc(NC(=O)CCNC(=O)c2ccccc2Cl)s1	-8	/	/	3	3	0	/	/
Cc1ccccc1NC(=O)COC(=O)c1c[nH]c(=O)[nH]c1=O	1	-1	2	-3	-2	1	/	/
Cc1sc(NC(=O)C2CC=CCC2C(=O)O)c(C(=O)OC(C)C)c1C (stereo not given)	-9	-2	0	41*	-3	0	33	5.8*
CC(=O)Oc1cccc(C(=O)Nc2cccc(C(=O)Nc3ccccc3C(=O)O)c2)c1	2	0	-1	56*	-2	1	37*	8.4*
O=C(Nc1ccc(Cl)c(Cl)c1)Nc1nccs1	15	37*	59*	62*	0	0	17	22*
Cc1ccc(NC(N)=S)cc1	1	-3	-3	1	-1	0	/	/
CCOc1ccc(Nc2nc(Cc3nnc(SCC(=O)O)o3)cs2)cc1	2	1	8	46*	-3	0	29	9.0*
CC(=O)CC[C@@H]1CC[C@]2(CCCN(S(=O)(=O)c3ccccc3)C2)O1	-3	/	/	0	0	0	/	/
COc1cccc(C2=NNC(=NCc3ccccc3)SC2)c1	4	-1	1	6	-1	0	/	/
CN(C)C=Nc1ccc(Cn2cnc3nc4ccc(Cl)cc4cc3c2=O)cc1	-103	/	/	6	-26	0	/	/
SMILES	ADAM10 inh	GRIN3A LBD mod	AHR act	rCAG binder	ADAM17 inh	proKLK7 act	rCAG bind conf	dCAG dye counter
Cc1ccc2c(c1)C1CS(=O)(=O)N(Cc3ccc(F)cc3)CN1C2 (stereo not given)	-5	/	/	5	-1	0	/	/
O=C(O)c1cc2cc(Cl)cc(Cl)c2oc1=O	-3	-4	0	19	-4	0	/	/
CC(C)(C)c1ccc(S(=O)(=O)NC(=O)C2(C)CCN2C(=O)Cc2ccccc2Cl)cc1 (stereo not given)	-2	/	/	47*	-3	0	56*	21*
C[C@H]1[C@@H](c2ccccc2)Oc2c(Cl)cccc2S(=O)(=O)N1C	-10	/	/	2	1	1	/	/
O=C(Nc1cc(Cl)ccc1N1CCOCC1)c1ccc(=O)[nH]c1	-4	2	0	2	-6	0	/	/
CCc1nnc(NS(=O)(=O)c2ccc(NC(=O)c3ccc(Cl)cc3)cc2)s1	-7	-7	3	43*	-2	-1	33	9.1*
O=S1(=O)CC2c3ccc(F)cc3CN2CN1Cc1ccccc1 (stereo not given)	-3	/	/	3	0	0	/	/
CCOC(=O)N1CCN(C(=O)CNC(=O)c2nn(-c3ccc(OC)c(Cl)c3)c(=O)c3ccccc23)CC1	-4	-1	2	39*	-4	2	4	4
O=C(CNC(=O)/C=C/c1ccco1)N=Nc1c(O)[nH]c2ccccc12	-3	-3	9	35*	-1	0	40*	17*
CC(=O)c1cccc(NC(=O)C2Cc3c(-c4cccc(C(C)=O)c4)ccnc3O2)c1 (stereo not given)	5	/	/	2	6	-1	/	/
Cc1cc(N)n(-c2ccc(Oc3ccccc3)c(S(=O)(=O)O)c2)n1	0	-3	/	59*	-4	0	42*	9.7*
Cc1[nH]c2ccccc2c1/C=N/NC(=O)c1cccc(S(=O)(=O)Nc2cccc(C(F)(F)F)c2)c1	8	28*	25	65*	4	1	68*	27*
COc1cc(/C=C2\C(=N)N3N=C(S(C)(=O)=O)SC3=NC2=O)ccc1OC(=O)c1cccs1	-65	2	0	52*	-24	0	86*	63*
CC1CCCCC1NC(=O)COC(=O)c1c2c(nc3ccccc13)/C(=C/c1ccco1)CC2 (stereo not given)	-13	-11	12	53*	-1	0	51*	28*
O=C(C[n+]1cccc(CNC(=O)c2ccc(OC(F)F)cc2)c1)Nc1cccc(C(F)(F)F)c1	3	0	2	10	2	0	/	/
